First the molecules themselves.
B1: chr2:27433287:27433389:+|CDS|ENSG00000115216|unk|FALSE|unique (ssRNA)
RNA: GGGAGUUCUACAGUCCGACGAUCUUCCAGCAUGUCGGAGGGGGAGUCCCAGACAGUACUUAGCAGUGGCUCAGACCCAAAGGUAGAAUCCUCAUCUUCAGCUCCUGGCCUGACAUCAGUGUCACCUCCUGUGACCUCCACAACCAACAGAGGAUUGAGCAUCA
B2: chr8:6811200:6812339:-|CDS|ENSG00000275591|control|control|control (ssRNA)
RNA: GGGAGUUCUACAGUCCGACGAUCAUGUAGAGGCUUCUGCCCCAGUGCAGGCUUCCCUGGAAGAACCCUCAGUAUCUCAGAGCUAGAGGAGCCGCUGGAGCCCAAAAGGGAGCUAAGUCACCAUGCAGCUGUUGGUGUGUGGGUCAACAGAGGAUUGAGCAUCA
B3: chr19:58083837:58084684:-|three_prime_utr|ENSG00000121413|control|control|control (ssRNA)
RNA: GGGAGUUCUACAGUCCGACGAUCGCUCGCAUCCGAGGGGAGCCGCCGGAUGUGGAAGAAGACUCGGCUUUCCUGCAGCCAUUUAGUGCCGCCCCAUGCUAGGUUAUUUGACAUUGUGCAGUGUAGAGUUGCCUUAAAGUGCGUCAACAGAGGAUUGAGCAUCA
B4: chr1:211748167:211748268:-|3pUTR|ENSG00000123684|msi1|FALSE|unique (ssRNA)
RNA: GGGAGUUCUACAGUCCGACGAUCGUACUGCAUCAGUGAGAUGAGUAGGGUUUUUGUUUGGGAUUGUAAGACUAUUAAGAUCCUAGUAAGUCAGUGGUAGUUUACUGUGAUGUGAGCAUUGUAGAUUCCCCCGUUGUCACUAAUCAACAGAGGAUUGAGCAUCA
B5: chr17:63354981:63355093:+|CDS|ENSG00000170921|unk|total|mutant (ssRNA)
RNA: GGGAGUUCUACAGUCCGACGAUCCAGUCAAGGGUCCUAUCUAUAUCUGAAACUUACAUUUGACCUCACCGAGAAAGGCUAUCCCGUGUUAAAGAGCUCCCGCUACAAAGCCGUUCCUGUUUCGCUCUCAGAGGUUUAUUUACUCAACAGAGGAUUGAGCAUCA
B6: chr11:72288215:72288316:-|3pUTR|ENSG00000162129|unk|FALSE|unique (ssRNA)
RNA: GGGAGUUCUACAGUCCGACGAUCACCCAGCUAAUUUUUUUUGUAUUUUUAGUAAAGACGGGGUUUCACCAUGUUUGCCAGGCUAGUCUCAAACUCCUGGUCUCAAGUGAUCCACCCACCUUGGCCUCCCAGAGUGCUGAGAUUCAACAGAGGAUUGAGCAUCA
B7: chr11:107429260:107429366:-|CDS|ENSG00000152404|unk|total|mutant (ssRNA)
RNA: GGGAGUUCUACAGUCCGACGAUCGAGGAAACCCACAUAUUCAGAUAAAGCACAAAAUUGUCAAGAAAGCCGAGAAUCAGACUCCGUAAAAUAUGGUAACAGUUCAAGGGACCGAUAUGCUACAACAGAUACUGCAAAAAACCGCAACAGAGGAUUGAGCAUCA
B8: ENSG00000136451:be:win_3351|3pUTR|ENSG00000136451|bound_else_gene|NA|bound_elsewhere_windowed (ssRNA)
RNA: GGGAGUUCUACAGUCCGACGAUCGAAGGCAACACAUUCCUACACUUUUAAUGUAUAUGUUUGUUAUAAUGUCCAUGUAAACAUGCCCUAUGUUUGUGCCUUUUAAUUAGUUUGUCUCAAUAAACAAAAUGUAGAGAAAAAUAUCAACAGAGGAUUGAGCAUCA
B9: chr10:92030471:92030572:+|3pUTR|ENSG00000095564|unk|FALSE|unique (ssRNA)
RNA: GGGAGUUCUACAGUCCGACGAUCUAUUUUUUUAUUAACUAUUUAUUUGCUAGUUCCAUAAACCAGCUCUUUAACAUAGCUUAUAGUAAUUGAUAUUUUCUUAGAAUAAGUACAGAGCAAUAUAUCAUUAAAGGGCUAUGAAGGCAACAGAGGAUUGAGCAUCA
B10: chr19:9526975:9527076:-|3pUTR|ENSG00000130818|unk|FALSE|unique (ssRNA)
RNA: GGGAGUUCUACAGUCCGACGAUCCCUCUCAGACCUUCCAUCAUUACUAUAUUUCACUUUUAUGCCUAUAAACACACACAAAUUAGCAUAUGUAAUCUAAUACAUUGUAGCUAUUUUUCAGAAGUUAUCAGAUCAAUUAAGUAUCAACAGAGGAUUGAGCAUCA
B11: chr11:69653362:69653473:+|3pUTR|ENSG00000110092|msi1_unk|FALSE|overlapping (ssRNA)
RNA: GGGAGUUCUACAGUCCGACGAUCACUGCCAUGUACUAGUUUUAGUUUUCUCUUAGAACAUUGUAUUACAGAUGCCUUUUUUGUAGUUUUUUUUUUUUUUAUGUGAUCAAUUUUGACUUAAUGUGAUUACUGCUCUAUUCCAAACAACAGAGGAUUGAGCAUCA
B12: chr10:92030471:92030572:+|3pUTR|ENSG00000095564|unk|total|mutant (ssRNA)
RNA: B9 RNA with U50C, A51C, U76C, A77C, U83C, A84C, U101C, A102C
B13: chr7:115017934:115018035:+|3pUTR|ENSG00000135272|unk|FALSE|unique (ssRNA)
RNA: GGGAGUUCUACAGUCCGACGAUCUGAGAUGAAACGUAGUUUCUAGUUAUAUCAUUACUUAAAGGGCUUAAAAAGAAAAAACUUAGCAAACUUUUGAAUCUUUCUUUUAUUGCUAUUUACACAUACAUACACACAUACAAAACCCAACAGAGGAUUGAGCAUCA
B14: chr17:44253117:44253371:-|CDS|ENSG00000004939|control|control|control (ssRNA)
RNA: GGGAGUUCUACAGUCCGACGAUCCAAACCUGAGCGCAAGAUGGUCAAGGGCUCCGGCUUCCACCUGGACCUGCUGCUGGUAGUAGGCAUGGGUGGGGUGGCCGCCCUCUUUGGGAUGCCCUGGCUCAGUGCCACCACCGUGCGCAACAGAGGAUUGAGCAUCA
B15: chr6:105096826:105097152:-|3pUTR|ENSG00000112276|msi1|FALSE|unique (ssRNA)
RNA: GGGAGUUCUACAGUCCGACGAUCACUUGCAACCUAGUUUUAAAAUACAUGAGGAUUUUAUGAAAGCUUUAUACAGACAUUUAUAGGAAACUCAUUCUUUGAUUUUAGGUGCCAUUUAAAUUGAUAACACUUACUUUAUAAAAACAACAGAGGAUUGAGCAUCA

Residue numbers refer to the chain shown, from its start. Over roughly 5,800 sequences, “enrichment r” has its median near 0.68; the highest 2% begin near 11. The full list was thinned out, with the highest values kept by preference.

In the assay the target is T1, UNK ZnF1-6 (called full-length) (human, UniProt Q9C0B0 30-357).
T1 sequence: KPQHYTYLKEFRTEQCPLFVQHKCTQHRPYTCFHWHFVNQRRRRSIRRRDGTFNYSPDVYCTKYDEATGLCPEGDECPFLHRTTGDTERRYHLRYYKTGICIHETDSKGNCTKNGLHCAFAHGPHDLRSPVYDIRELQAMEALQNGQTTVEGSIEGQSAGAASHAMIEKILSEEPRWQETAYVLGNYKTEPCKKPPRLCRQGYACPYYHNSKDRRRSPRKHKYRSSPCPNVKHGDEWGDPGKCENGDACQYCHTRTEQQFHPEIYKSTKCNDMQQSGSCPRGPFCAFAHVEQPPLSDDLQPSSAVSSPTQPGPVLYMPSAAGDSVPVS
The assay can be described thus: nsRBNS (natural sequence RNA bind-n-seq); RBNS binding buffer (assumed for nsRBNS): 25 mM Tris pH 7.5, 150 mM KCl, 3 mM MgCl2, 0.01% Triton X-100, 500 ug/ml BSA, 20 U/ml SUPERase-In, 4 C; UNK is unkempt and MSI1 is Musashi-1; names of the RNAs are library labels; protein concentration not given here; high values mean tight binding.
As to B1, the binding signal was 0.848 enrichment R.

B2 returned a binding signal of 0.868 enrichment R. To B3 belongs 0.832 enrichment R; to B4, 0.481 enrichment R. Then B5, with 0.664 enrichment R. In turn, B6 yielded a binding signal of 3.92 enrichment R.

For the molecule B7, the binding signal was 0.603 enrichment R. The molecule B8 yielded a binding signal of 2.53 enrichment R. To B9 belongs 34.3 enrichment R; to B10, 4.62 enrichment R; to B11, 80.9 enrichment R.

In turn, B12 returned a binding signal of 5.92 enrichment R. With B13, the binding signal worked out at 5.81 enrichment R.

Molecule B14 displayed a binding signal of 0.5 enrichment R. To B15 belongs 1.57 enrichment R.
